Where “and” joins values, the source holds several entries; their conditions need not be identical. Equal entries are not always repeated. In all, about 330,000 compounds went through this assay and about 3,800 (1.2%) were called active. No stated cut-off is given here; in the data, active means inhibition above about 15%; inconclusive means no clear call, values can overlap the other calls; inactive means below that. Shown is part of a subset that was picked to be rich in actives.
Each compound was assayed against NAD-dependent protein deacylase sirtuin-5, mitochondrial (Homo sapiens) (UniProt Q9NXA8) (assay: blockers of sirtuin-5 deacylase activity – biochemical, fluorescence imaging, single point, set 5, primary screen (AID 652115)). Details: Purified SirT5, succinyl-peptide AMC, trypsin-coupled fluorescence; at 15 µM; active compounds read high.
Chain of NAD-dependent protein deacylase sirtuin-5, mitochondrial (Homo sapiens) (Q9NXA8 whole entry, looked up): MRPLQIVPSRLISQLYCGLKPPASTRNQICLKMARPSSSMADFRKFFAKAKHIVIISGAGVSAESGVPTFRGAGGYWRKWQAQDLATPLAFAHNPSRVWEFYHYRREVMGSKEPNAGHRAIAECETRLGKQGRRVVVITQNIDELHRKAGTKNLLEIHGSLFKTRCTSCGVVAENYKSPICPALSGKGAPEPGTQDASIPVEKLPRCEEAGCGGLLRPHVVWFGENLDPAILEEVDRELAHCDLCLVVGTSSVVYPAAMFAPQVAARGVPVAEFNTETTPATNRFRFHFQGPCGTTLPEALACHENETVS

inhibition, inactive:
COc1ccc2c3c([nH]c2c1)[C@@H](CO)N(S(C)(=O)=O)CC31CN(CC2CC2)C1 1.2%
CO[C@@H]1CN(C)C(=O)c2cc(NC(C)=O)ccc2OC[C@H](C)N(C(=O)CC2CC2)C[C@@H]1C 0.181%
O=C1c2ccccc2NC(c2ccc(-c3cccc(Cl)c3)o2)N1O (stereo unspecified) 1.64%
COc1cccc(S(=O)(=O)N[C@H]2CC[C@@H](CCN)O[C@H]2CO)c1 0.762%
O=C(C[C@@H]1C[C@H]2c3cc(NS(=O)(=O)c4ccc(F)cc4)ccc3O[C@H]2[C@H](CO)O1)NCCc1ccccc1 1.01%
O=C(C[C@H]1C=C[C@H](NC(=O)Nc2ccccc2F)[C@@H](CO)O1)NCc1ccc(Cl)cc1 -6.94%
O=C(C[C@@H]1CC[C@H]2[C@@H](COC[C@@H](O)CN2C(=O)Nc2ccc(F)cc2)O1)NCC1CC1 2.85%
Cc1cc(C)c2[nH]c(=O)c(CN(Cc3ccccc3)C(=S)NCCCN(C)C)cc2c1 -6.33%
COc1ccc(CN(C)C[C@@H]2OCCCC[C@H](C)Oc3ccc(NS(=O)(=O)c4ccc(F)cc4)cc3C(=O)N([C@H](C)CO)C[C@H]2C)cc1 -3.51%
O=S1(=O)CC(N2CCN(CCO)CC2)CN1Cc1cn(Cc2cccc(Cl)c2)nn1 (stereo unspecified) -5.71%
CNC(=O)C[C@H]1CC[C@H]2[C@H](COc3ccc(NC(=O)c4cccc(F)c4)cc3C(=O)N2C)O1 -1.94% and 2.58%
C[C@@H]1CN([C@H](C)CO)C(=O)CCCn2cc(nn2)CO[C@@H]1CN(C)Cc1ccccc1C(=O)O -0.401%
COc1ccc(NC(=O)Nc2ccc3c(c2)CC(=O)N([C@@H](C)CO)C[C@H](C)[C@@H](CN(C)Cc2ccc4c(c2)OCO4)O3)cc1 3.53%
CCS(=O)(=O)N1CC(=O)N2[C@H](CO)[C@@H](c3ccc(C#Cc4cccc(F)c4)cc3)[C@@H]2C1 -0.525%
COCC(=O)N1CC2(C1)[C@@H](c1ccc(-c3cccc(F)c3)cc1)[C@@H](CO)N2C(=O)COC -1.31%
COc1cccc(-c2ccc3n(c2=O)C[C@@H]2[C@@H](CO)[C@H](C(=O)N4CCCCC4)N[C@H]32)c1 -26.1%
C[C@@H]1CN([C@H](C)CO)S(=O)(=O)c2ccc(/C=C/c3ccccc3)cc2O[C@@H]1CN(C)C(=O)Nc1ccc(F)cc1 0.2%
COc1ccc2c3c(n(C)c2c1)[C@H](CO)N(C(C)=O)CC31CCN(Cc2cccnc2)CC1 -0.634%
C[C@H]1CN([C@@H](C)CO)C(=O)c2cccc(NC(=O)Nc3ccccc3)c2O[C@H]1CN(C)S(=O)(=O)c1ccc(F)cc1 -1.45%
CO[C@@H]1CN(C)C(=O)c2cc(NC(=O)C3CC3)ccc2OC[C@H](C)N(CC2CC2)C[C@H]1C -3.23%
C[C@@H]1CN([C@H](C)CO)C(=O)c2cc(NS(=O)(=O)c3ccc(F)cc3)ccc2O[C@H]1CN(C)Cc1ccncc1 -0.686%
CN1C(=O)c2cc(NC(=O)c3cccc(F)c3)ccc2OC[C@H]2O[C@@H](CC(=O)NCc3ccccc3Cl)CC[C@@H]21 6.51%
C[C@@H]1CN([C@H](C)CO)S(=O)(=O)c2ccc(C#CCC3CCCC3)cc2O[C@H]1CN(C)C(=O)CC1CC1 9.26%
COc1cccc(C(=O)Nc2ccc3c(c2)C(=O)N(C)[C@@H]2CC[C@H](CC(=O)NCCCN4CCOCC4)O[C@H]2CO3)c1 1.19%
COc1ccc(S(=O)(=O)N(C)C[C@@H]2OCCCC[C@H](C)Oc3ccc(NC(=O)NC(C)C)cc3C(=O)N([C@@H](C)CO)C[C@@H]2C)cc1 0.637%
COc1ccc(S(=O)(=O)Nc2ccc3c(c2)C(=O)N([C@@H](C)CO)C[C@H](C)[C@@H](CN(C)S(=O)(=O)c2ccc(C)cc2)OCCCC[C@@H](C)O3)cc1 4.83%
CCCC#Cc1ccc([C@H]2[C@H](CO)N3CCCCN(S(=O)(=O)CC)C[C@@H]23)cc1 -5.72%
C[C@@H]1CCCCO[C@H](CN(C)Cc2ccc(C(F)(F)F)cc2)[C@H](C)CN([C@H](C)CO)C(=O)c2cc(NC(=O)Nc3ccc(F)cc3)ccc2O1 5.62%
C[C@H]1CCCCO[C@H](CN(C)C(=O)Nc2ccccc2)[C@@H](C)CN([C@@H](C)CO)C(=O)c2cc(NC(=O)Nc3ccc4c(c3)OCO4)ccc2O1 11.6%
C[C@@H]1CN([C@H](C)CO)C(=O)c2c(c3ccccc3n2C)-c2ccccc2CO[C@H]1CN(C)Cc1ccc(F)cc1 8.7%
CN(C)CC(=O)N[C@@H]1C[C@@H]2O[C@H](CO)CC[C@@H]2O[C@@H]1CCc1ccc(C#Cc2ccccc2)cc1 -2.33%
COCC#Cc1ccc2c(c1)O[C@H](CN(C)C(=O)CN(C)C)[C@@H](C)CN([C@H](C)CO)S2(=O)=O 1.54%
CO[C@H]1CN(C)C(=O)c2ccc(NC(=O)Nc3ccc(Cl)cc3)cc2OC[C@H](C)N(C(=O)Nc2c(C)noc2C)C[C@@H]1C -0.008%
CO[C@@H]1CC[C@H]2CCN(C)C(=O)[C@@H](C)CN(C)C(=O)c3cccc(C#N)c3OC[C@@H]1O2 -2.44%
O=C(Cn1ncc2c3ccccc3n(Cc3ccccc3)c2c1=O)NCCCN1CCOCC1 0.065%
CN(C)Cc1cn(CC[C@H]2CC[C@H](NC(=O)Nc3ccccc3F)[C@@H](CO)O2)nn1 -13.2%
C[C@@H]1CCCCO[C@@H](CN(C)S(C)(=O)=O)[C@H](C)CN([C@@H](C)CO)C(=O)c2cc(NS(=O)(=O)c3ccc(F)cc3)ccc2O1 1.65%
Cc1ccc(-c2cnc3c(c2)C(=O)N([C@@H](C)CO)C[C@H](C)[C@H](CN(C)C(=O)c2cccnc2)O3)cc1 1.09%
CCC(=O)Nc1ccc2c(c1)C(=O)N(C)C[C@@H](OC)[C@H](C)CN(Cc1ccccc1C(=O)O)[C@@H](C)CO2 2.25%
COCOCCn1cc(CN2CCS(=O)(=O)N(Cc3ccc(-c4cccc(N(C)C)c4)cc3)C(CC(C)C)C2=O)nn1 (stereo unspecified) -0.197%
CCN(CC)c1ncnc2c1ncn2[C@H]1CN(Cc2cccs2)C[C@@H](CO)O1 0.751%
COc1ccc2c3c(n(C)c2c1)[C@@H](CO)N(CC1CC1)CC31CN(C(=O)c2cccc(F)c2)C1 1.38%
CC(C)NC(=O)N(C)C[C@H]1Oc2ncc(-c3ccc(C(=O)N(C)C)cc3)cc2C(=O)N([C@H](C)CO)C[C@H]1C -4.27%
C[C@H]1CCCCO[C@@H](CN(C)C(=O)C2CCCCC2)[C@@H](C)CN([C@@H](C)CO)C(=O)c2cc(NS(=O)(=O)c3cccs3)ccc2O1 8.81%
C[C@H](O)C#Cc1cnc2c(c1)C(=O)N([C@@H](C)CO)C[C@H](C)[C@@H](CN(C)C(=O)c1ccccc1)O2 -1.59%
C[C@@H]1CN([C@@H](C)CO)C(=O)c2cccc(NC(=O)c3cnccn3)c2O[C@H]1CN(C)Cc1ccc(C(=O)O)cc1 -1.49%
C[C@@H](O)C#Cc1cnc2c(c1)C(=O)N([C@@H](C)CO)C[C@H](C)[C@H](CN(C)Cc1cncnc1)O2 8.12%
Cn1cnc(CCNC(=O)C[C@@H]2CC[C@H]3[C@@H](COC[C@@H](O)CN3C(=O)Nc3ccc(Cl)cc3)O2)c1 -1.27%
COCC(=O)N1C[C@@H](C)[C@H](OC)CN(C)C(=O)c2cc(NC(=O)c3cc(C)on3)ccc2OC[C@@H]1C -4.63%
COCC(=O)Nc1ccc2c(c1)[C@H]1C[C@H](CC(=O)NCc3ccc(OC)cc3)O[C@@H](CO)[C@H]1O2 -0.814%
Cc1ccccc1C(=O)OC1OC(=O)C(Cl)=C1Nc1ccccc1 (stereo unspecified) -2.37%
O=C(C[C@H]1C[C@@H]2c3cc(NC(=O)C4CCC4)ccc3O[C@@H]2[C@H](CO)O1)NCCN1CCCCC1 -1.29%
CN(C)C(=O)c1cccc(-c2ccc3n(c2=O)C[C@H]2N[C@@H]3[C@@H](C(=O)NC3CCC3)[C@@H]2CO)c1 -48.3%
CCOC(=O)Cc1ncccc1C(=O)Nc1ccc(OC(F)(F)F)cc1 -0.166%
CCNC(=O)C[C@H]1CC[C@@H]2[C@H](COC[C@H](O)CN2S(=O)(=O)c2ccc(Oc3ccccc3)cc2)O1 -0.497%
Cc1ccc(S(=O)(=O)N[C@@H]2CC[C@@H](CC(=O)O)O[C@@H]2CO)cc1 1%
CN1c2ccc(-c3ccccc3F)cc2[C@H]2[C@H](CCN2C(=O)Cc2ccccn2)[C@H]1CO 2.91%
CN(C)CC(=O)Nc1ccc2c(c1)[C@H]1C[C@H](CC(=O)NCc3ccc4c(c3)OCO4)O[C@@H](CO)[C@H]1O2 0.927%

inhibition, active:
CN(C)S(=O)(=O)N1CCN(c2ccc([N+](=O)[O-])cc2)CC1 17.4%
COc1ccc(C(=O)OCC(=O)c2ccc(C)c(S(=O)(=O)N3CCOCC3)c2)cc1OC 25.2%
CN(C)c1ccc2c(c1)[C@H]1C[C@H](CC(=O)NCc3ccc(Cl)cc3)O[C@H](CO)[C@H]1O2 15.9%
C#CCOc1ccc(/C=C2/C(=O)NN(c3ccccc3)C2=O)cc1OC 98.1%
C/C=C/c1ccc2c(c1)O[C@H](CN(C)Cc1cccc(F)c1)[C@H](C)CN([C@H](C)CO)S2(=O)=O 18%
Nc1nc2c(ncn2[C@@H]2O[C@H](CNCc3ccc(OCCCN4CCOCC4)cc3)[C@@H](O)[C@H]2O)c(=O)[nH]1 22.3%
O=C(N/N=C/c1ccco1)c1csc2c1CCCC2 15.8%
O=C(CN1CCOCC1)N1CCCCN2[C@H](C1)[C@H](c1ccc(-c3ccccc3F)cc1)[C@@H]2CO 22.6%
Cc1ccc(S(=O)(=O)N(C)C[C@@H]2OCCCC[C@@H](C)Oc3ccc(NS(=O)(=O)c4ccc(F)cc4)cc3C(=O)N([C@H](C)CO)C[C@H]2C)cc1 19.9%
Cc1ccc(NC2=C(Cl)C(=O)OC2OC(=O)c2ccccc2C)cc1 (stereo unspecified) 17.3%
COc1ccc(-c2ocnc2C(=O)Nc2ccc3c(c2)CCC3)cc1 22.1%
CCOC(=O)c1c(-c2ccccc2)oc2ccc(OCC(N)=O)cc12 22.2%
Cc1ccc(S(=O)(=O)Nc2ccc3c(c2)C(=O)N([C@@H](C)CO)C[C@@H](C)[C@H](CN(C)Cc2ccc(Cl)c(Cl)c2)OCCCC[C@@H](C)O3)cc1 17.4%

Source: PubChem BioAssay AID652115 (Broad Institute, 2013)
